Data as given in PubChem BioAssay AID460 (PCMD, 2006).
Screen size: about 58,000 compounds; about 100 (0.17%) were called active. Cut-off read from the data, not from the text of the source: active = inhibition above about 45%; inactive = the rest. The full list was thinned out, with actives kept by preference.

Biological target: Procathepsin L (Homo sapiens) (UniProt P07711)
Assay: blockers of CTSL protease activity – biochemical (AID 460);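 note: 0% = enzyme with no compound and 100% = no enzyme blank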
Conditions: purified cathepsin L, fluorogenic substrate, fluorescence; hits give high values;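 tested at 10 µM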

Sequence of Procathepsin L (Homo sapiens) (P07711 114-288 limits assumed): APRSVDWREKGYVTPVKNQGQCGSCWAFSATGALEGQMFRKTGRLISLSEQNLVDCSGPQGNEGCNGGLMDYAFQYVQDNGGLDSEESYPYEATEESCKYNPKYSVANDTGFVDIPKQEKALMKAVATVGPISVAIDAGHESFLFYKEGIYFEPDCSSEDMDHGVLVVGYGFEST
Sequence of Procathepsin L (Homo sapiens) (P07711 292-333 limits assumed): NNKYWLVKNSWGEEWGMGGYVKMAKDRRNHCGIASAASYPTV

inhibition, inactive:
O=c1cc(O)nc(SCc2ccccc2Cl)[nH]1 -2.97%, CC(C)NS(=O)(=O)c1ccc(OCC(=O)Nc2ccc3c(c2)OCCO3)cc1 16.4%, Cc1cccc(N(CC(O)CN(C)C)S(=O)(=O)c2ccccc2)c1 (configuration not stated) -0.65%, CCOC(=O)C1CCc2nc3ccccc3c(=O)n21 (configuration not stated) 17.4%, CCCn1c(=NC(C)=O)c(C(=O)OCC)cc2c(=O)n3ccccc3nc21 -149%, COc1ccc(CCNc2ncnc3nc[nH]c23)cc1OC -2.05%, CCN(CC)CCCNC(=O)c1cc(-c2cccc(Cl)c2)on1 10.3%, O=C(NC1CCCC1)c1ccc(Br)s1 -2.98%, COc1cccc(N2C(=O)C3CCCN3C2c2ccc(F)cc2)c1 (configuration not stated) -5.29%, CCCOc1ccc(CN(CCO)CCO)cc1C(=O)OC 8.62%, Cc1cc(C)cc(NC(=O)N2CCC(NC(=O)c3ccc(F)cc3)CC2)c1 15.2%, C=CCN1C(=O)C(O)(CC(=O)c2ccc(Cl)cc2)c2ccccc21 (configuration not stated) 0.03%, CC(=O)Nc1ccc(S(=O)(=O)N2CCN(C3CCCCCCC3)CC2)cc1 7.05%, COc1ccc(-c2nc(CS(=O)CC(=O)NCc3ccccn3)c(C)o2)cc1 (configuration not stated) 32.3%, Cc1ccc(-c2nnn(CC(=O)N(CCO)C(C(=O)NC(C)(C)C)c3ccncc3)n2)cc1 (configuration not stated) -1.4%, CCOc1cccc(=O)c2c(C)n(CC3CCCO3)c(C)c12 (configuration not stated) -0.25%, C=CCOc1nc2c(c(=O)n(C)c(=O)n2C)n1Cc1ccc(Cl)cc1Cl 31.1%, COc1ccc(S(=O)(=O)Nc2ccc3c(c2)OCO3)cc1Cl 3.1%, Cn1c(=O)n(CCc2ccccc2)c(=O)c2c1nc1n2CCCN1c1ccccc1 0.95%, COc1cc(C2C(C#N)=C(C)NC3=C2C(=O)CC(C)(C)C3)ccc1O (configuration not stated) 4.18%, CCn1c2c(c3ccc(OC)cc31)CCCC2=O -5.8%, CN(Cc1ccccc1)Cc1ccccc1F 6.62%, c1ccc2cc(OCCN3CCCC3)ccc2c1 17.4%, CCc1nnc(NC(=O)CCC(=O)O)s1 3.51%, Cc1cccc(N2C(=O)SC(N(CC(=O)O)c3cccc(C)c3)C2=O)c1 (configuration not stated) 18.4%, COc1ccc2occ(C(=O)c3ccc(N=C(C)N(C)C)cc3)c2c1 1.28%, c1ccc(CSc2nnc(-c3ccco3)c(-c3ccco3)n2)cc1 10.8%
